What is called AC50 is the concentration at which the activity in the assay is half-maximal.

The structures appear in SMILES notation. Several values for one entry are separate records, joined by “and”; a condition that tells them apart may be missing. Equal entries are not always repeated. The campaign covered roughly 16,000 compounds. About 2,600 (16%) were called active. Not shown: some 20% with an inconclusive outcome. Calls follow the shape of the dose curve; as a rule, active = well fitted curve in the direction sought with a large enough effect; inconclusive = small, poorly fitted or top-dose-only effect, or effect the other way; inactive = no such curve, though single readings can be large or run the other way. Not all results are given here. Square brackets hold non-standard residues; d marks the D form. Peptide text beside a SMILES is read from it. * marks the point of attachment. ξ: configuration not given here. Cbz = O=C(OCc1ccccc1)*; OBn = c1ccc(CO*)cc1; ξP = O=C(O)C1CCCN1
% is scaled to controls: 0 for no effect and ±100 for the full control effect.

Chain of Cytochrome P450 2D6 (Homo sapiens) (P10635 whole entry, looked up): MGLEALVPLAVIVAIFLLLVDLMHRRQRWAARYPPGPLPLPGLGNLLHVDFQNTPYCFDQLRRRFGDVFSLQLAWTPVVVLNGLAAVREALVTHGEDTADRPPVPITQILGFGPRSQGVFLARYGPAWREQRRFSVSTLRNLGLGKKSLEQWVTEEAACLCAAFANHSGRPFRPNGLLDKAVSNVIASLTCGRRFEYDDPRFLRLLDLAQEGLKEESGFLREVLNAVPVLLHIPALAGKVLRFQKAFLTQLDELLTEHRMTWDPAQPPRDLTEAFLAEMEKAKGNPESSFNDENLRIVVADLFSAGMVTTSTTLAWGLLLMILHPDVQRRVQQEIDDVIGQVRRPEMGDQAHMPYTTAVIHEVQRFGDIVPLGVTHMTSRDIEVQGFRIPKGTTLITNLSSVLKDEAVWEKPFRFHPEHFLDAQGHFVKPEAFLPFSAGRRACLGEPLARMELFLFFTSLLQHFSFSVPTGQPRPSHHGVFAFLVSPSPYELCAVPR

This assay concerns the target Cytochrome P450 2D6 (Homo sapiens) (UniProt P10635). As to the kind of experiment: Cytochrome panel assay with activity outcomes. Conditions: recombinant CYP, pro-luciferin dealkylation, luminescence, p450-cyp2d6; series mostly up to 57.1 µM.
Consider `Clc1ccccc1NN(Cc1ccccn1)c1ccccc1Cl`, for which the activity, negative = inhibition was -11.2% [at 11.4 µM] (inactive).

In the case of `Nc1ccc(S(=O)(=O)Nc2ncccn2)cc1`, the AC50 entry is “inactive”.

As for `CO[C@H]1COC(=O)[C@@H](C)COC(=O)[C@@H](Cc2ccccc2)NC(=O)C/C=C\[C@H]1C`, the activity, negative = inhibition was 0.386% [at 11.4 µM] (inactive).

Consider `COC(=O)c1cc(/C=C/c2ccccc2)on1`, for which the AC50 entry was “inactive”.

As for `CO[C@]1(NC(=O)CSCC#N)C(=O)N2C(C(=O)O)=C(CSc3nnnn3C)CS[C@H]21`, the AC50 entry is “inactive”.

Turning to `N#Cc1cccc(NC(=O)N2CC[C@@]3(CCCN(C(=O)c4ccco4)C3)C2)c1`, the AC50 entry was “inactive”.

For the compound `Cc1c(CCC(C)C)c(-n2ccnc2C)n2c(nc3ccccc32)c1C#N`, the AC50 result is “inactive”.

Turning to `O=c1c2ccccc2c(-c2ccccc2)nn1Cc1ccc(Cl)cc1`, the AC50 is 11.2 µM (active).

Regarding `Nc1cc2c(nc3c4ccccc4c(N)cc3[n+]2-c2cccc3ccccc23)c2ccccc12` (tested in a mixture with another compound), the AC50 was 1.58 µM (active).

In the case of `Cn1c(/C(C#N)=C(\O)c2ccc(S(=O)(=O)N3CCCCC3)cc2)nc2ccccc21`, the AC50 result was “inactive”.

For `COCCNC(=O)CCn1c(=O)oc2ccccc21`, the AC50 entry was “inactive”.

With `COc1ccc(C(=O)N2CCCCC2)cc1S(=O)(=O)Nc1ccccc1`, the AC50 result was “inactive”.

As to `Nc1ccc2[nH]cc(CCC(=O)O)c2c1`, the activity, negative = inhibition is 5.9% [at 11.4 µM] (inactive).

With `CCCc1nnc(SCC(=O)N2CCCC(C)C2)n1CC1CCCO1` (centres undefined), the AC50 entry is “inactive”.

Regarding `CC1CCCN(C/C=C/c2ccccc2[N+](=O)[O-])C1` (centres undefined), the AC50 was 1 µM (active).

On to `OCCCNCc1ccccn1`, for which the activity, negative = inhibition was 12.8% [at 11.4 µM] (inactive).

Turning to `Cc1onc(-c2c(F)cccc2Cl)c1C(=O)N[C@H]1C(=O)N2[C@H]1SC(C)(C)[C@H]2C(=O)O`, the activity, negative = inhibition was 1.45% [at 25.6 µM] (inactive).

For the compound `COc1ccc2[nH]cc(CCNc3ccnc(-c4ccccc4Cl)n3)c2c1`, the AC50 was 20 µM (active).

As to `CCCCOC(=O)Nc1ccccc1C(=O)OC`, the AC50 entry is “inactive”.

Regarding `O=C(c1ccco1)N1CCC2(CC1)CN(c1cccc(-c3ccccc3)c1)C2`, the AC50 entry is “inactive”.

Take `CC(C)(C)OC(=O)[C@H]([C@@H]1N[C@@H](C(=O)O)C(C)(C)S1)N1C(=O)c2ccccc2C1=O`: the activity, negative = inhibition is 13.9% [at 11.4 µM] (inactive).

`CC(C)N(C(=O)CSc1nc2ccccc2n1-c1ccccc1)C(C)C`: the AC50 result is “inactive”.

As to `O=C(c1ccncc1)N1CCC2(CC1)CN(c1ccc(-c3ccccc3)cc1)C2`, the AC50 entry is “inactive”.

On to `COc1cc2c(cc1OC)C(C(=O)Nc1ccccn1)C(c1cccnc1)N(C)C2=O` (centres undefined), for which the AC50 entry is “inactive”.

`NOCC(=O)O`: the AC50 entry is “inactive”.

With `CS(=O)(=O)Nc1cccc(-c2ccc3ncnc(N4CCNCC4)c3c2)c1`, the AC50 result is “inactive”.

In the case of `COc1ccc2c(c1)C(c1ccc([N+](=O)[O-])cc1)=NNC(c1ccco1)=N2`, the AC50 was 11.2 µM (active).

Regarding `COCC(=O)N1CCC2(CC1)CCN(c1cccc(-c3ccccc3)c1)CC2`, the AC50 entry was “inactive”.

Consider `C[C@@H]1Cc2ccccc2N1NC(=O)c1ccc(Cl)c(S(N)=O)c1` (some centres undefined), for which the activity, negative = inhibition is -10.6% [at 25.6 µM] (inactive).

In the case of `OCCCNc1ncnc2[nH]ncc12`, the activity, negative = inhibition was 15.1% [at 11.4 µM] (inactive).

With `COc1ccc(NCc2nnc(SCc3ccccc3)n2-c2ccc(OC)cc2)cc1`, the AC50 result is “inactive”.

As for `COc1ccc(C2C(C(=O)N3CCOCC3)CCC(=O)N2c2ccc(OC)cc2)cc1` (centres undefined), the AC50 entry was “inactive”.

Take `CSc1nncc(-c2ccc(F)c(F)c2)n1`: the AC50 result is “inactive”.

`CN1CCN(c2ncnc3ccc(-c4cccc(C#N)c4)cc23)CC1`: the AC50 result was “inactive”.

Turning to `CCCc1ccc(-c2cc(C(=O)NN3CCOCC3)c3ccccc3n2)cc1`, the AC50 entry was “inactive”.

`O=C(N/N=C/C=C/c1ccccc1)c1cc2c(ccc3ccccc32)o1`: the AC50 entry is “inactive”.

Turning to `COC(=O)[C@@]1(Cc2ccccc2)[C@H]2c3cc(C(=O)N4CCCC4)n(Cc4c(CO)[nH]cc(C)c4=O)c3C[C@H]2CN1C(=O)c1ccccc1`, the AC50 was 12.6 µM (active).

Consider `CN1CCN(c2ncncc2-c2ccccc2Cl)CC1`, for which the AC50 was 12.6 µM (active).

Regarding `CC(C)=CCc1c(C)nc2ccccc2c1C(=O)O`, the AC50 entry was “inactive”.

`COc1ccc(C(=O)N2CCC[C@@]3(CCN(C(=O)Nc4ccccc4)C3)C2)cc1`: the AC50 result is “inactive”.

Regarding `CN[C@@H]1[C@H](O[C@H]2[C@@H](O[C@@H]3[C@@H](O)[C@@H](O)[C@@H](N=C(N)N)[C@@H](O)[C@@H]3N=C(N)N)O[C@@H](C)[C@]2(O)CO)O[C@H](CO)[C@@H](O)[C@@H]1O`, the AC50 entry was “inactive”.

Turning to `CN(CCc1ccccn1)c1ccc2c(c1)Cc1ccccc1-2`, the AC50 is 3.16 µM (active).

`CCN1C(=O)[C@H]2[C@H]3[C@H](O)[C@H](O)C/C(=N/O[C@@H](C)c4cn([C@H](CO)Cc5ccccc5)nn4)[C@@H]3CC[C@@H]2C1=O`: the activity, negative = inhibition is 6.53% [at 11.4 µM] (inactive) and -9.99% [at 11.4 µM] (inactive).

For the compound `CC(=O)NCCc1ccc(O)c(O)c1`, the AC50 entry was “inactive”.

With `CCn1ccc(C(=O)NC2=C(C#N)CCC2)n1`, the AC50 entry was “inactive”.

In the case of `COc1ccc(OC)c2[nH]c(=O)c(CCNC(=O)C3CCCCC3)cc12`, the AC50 result was “inactive”.

In the case of `O=C(Cc1ccccc1)Nc1nc2ccc(Cl)cc2c2nc(-c3ccco3)nn12`, the AC50 was 10 µM (active).

As to `NNC(=O)c1nn(-c2ccc(Cl)cc2)ccc1=O`, the AC50 entry was “inactive”.

With `NCCNC(=S)S`, the activity, negative = inhibition is -18.7% [at 11.4 µM] (inactive).

On to `CCOc1cc(NC(=O)C2CCCCC2)c(OCC)cc1NC(=O)c1ccco1`, for which the AC50 entry was “inactive”.

As to `CCN(CC)S(=O)(=O)c1ccc(OC)c(NC(=O)c2cc([N+](=O)[O-])ccc2Cl)c1`, the AC50 entry is “inactive”.

As to `COc1ccc(CCNC(=O)C2CCN(S(=O)(=O)N3CC(C)CC(C)C3)CC2)cc1OC` (centres undefined), the AC50 entry was “inactive”.

For the compound `CCOC(=O)C1=C(c2ccccc2)N=c2s/c(=C\c3cccc(O)c3)c(=O)n2C1c1cccs1` (centres undefined), the AC50 was 3.16 µM (active).

For `CCC(=O)Nc1cccc(NC(=O)CSc2nnnn2Cc2ccccc2)c1`, the AC50 result was “inactive”.

Regarding `CCCC[C@@H]1C[C@H]1C(NC(=O)c1cccs1)c1ccccc1C(F)(F)F` (some centres undefined), the AC50 result is “inactive”.

In the case of `CC(C)=CC(=O)Nc1nnc(C(C)C)s1`, the AC50 result was “inactive”.

Turning to `COCCNc1ccnc(-c2ccccc2C)n1`, the AC50 entry was “inactive”.

As for `Clc1ccc(Cl)c(OCc2cc(-c3ccccc3Cl)on2)c1`, the AC50 entry is “inactive”.

Regarding `C=CCN1CCc2c(cc(O)c(O)c2Cl)[C@H](c2ccccc2)C1`, the AC50 is 25.1 µM (active).

`Cc1c(C)c(C)c(CC2(C)CSC2)c(CC2(C)CSC2)c1C`: the activity, negative = inhibition is 7.89% [at 11.4 µM] (inactive).

Consider `O=C(CNC(=O)OCc1ccccc1)NCC(=O)N1CCCC1C(=O)OCc1ccccc1` (stereo not drawn) (Cbz-Gly-Gly-[ξP]-OBn), for which the AC50 entry is “inactive”.

For `CCC(CC)c1nnc(NC(=O)COc2ccc3c(C)cc(=O)oc3c2)s1`, the AC50 entry was “inactive”.

With `COc1ccc(NC(=O)c2cccs2)c([N+](=O)[O-])c1`, the AC50 entry was “inactive”.

Regarding `Nc1ccc(C(=O)C[C@H](N)C(=O)O)cc1O`, the activity, negative = inhibition was -0.576% [at 11.4 µM] (inactive).

With `CS(=O)(=O)N1CCC2(CC1)CN(Cc1cc(C(F)(F)F)cc(C(F)(F)F)c1)C2`, the AC50 is 0.398 µM (active).

Regarding `CCCCOC(=S)NC(=O)c1sc2ccccc2c1Cl`, the AC50 entry was “inactive”.

Regarding `Oc1ccc(Cn2cc[nH]c2=S)cc1`, the AC50 entry was “inactive”.

On to `COC(=O)c1ccc(N2CCN(CC(=O)c3ccc(-c4ccccc4)cc3)CC2)c([N+](=O)[O-])c1`, for which the AC50 is 12.6 µM (active).

With `C/C(=C/C(=O)NCc1ccccc1)C(=O)O`, the AC50 entry is “inactive”.

With `Cc1cc(C)cc(-n2nnc(C(=O)NCc3ccccc3Cl)c2N)c1`, the AC50 result is “inactive”.

As for `O=C(/C=C/c1ccccc1Cl)NCCN1CCOCC1`, the AC50 entry is “inactive”.

In the case of `OC[C@@H](O)CN1CCN(c2ccccc2)CC1`, the AC50 result is “inactive”.

Turning to `CS(=O)(=O)Nc1cccc(-c2ccc3ncnc(NC4CCNCC4)c3c2)c1`, the AC50 result was “inactive”.

Take `Cc1cnc(CNc2ccnc(-c3ccccc3Cl)n2)cn1`: the AC50 entry is “inactive”.

As to `Cc1nn(C)c(C(=O)NNC(=S)Nc2ccc(Cl)cc2)c1[N+](=O)[O-]`, the AC50 result is “inactive”.

For `O=c1/c(=C\c2ccc(O)cc2)sc2n1C(c1ccccc1)C(c1ccccc1)=NN=2` (centres undefined), the AC50 entry is “inactive”.

Take `CCOC(=O)c1ccc2nc(C)c(CCC(C)=O)c(Cl)c2c1`: the AC50 result was “inactive”.

For `Cc1cc(C)cc(-n2c(C)cc(C=C(C#N)C#N)c2C)c1`, the AC50 entry is “inactive”.

In the case of `COc1ccc(CNc2ncncc2-c2ccccc2C)c(OC)c1`, the AC50 was 12.6 µM (active).

With `O=C(c1cn(-c2ccccc2)nc1-c1cccs1)N1CCOCC1`, the AC50 result is “inactive”.

For `O=c1[nH]c(=O)n([C@@H]2C[C@H](O)[C@H](CO)O2)cc1C(F)(F)F`, the AC50 entry was “inactive”.

As to `NC(=O)C(=O)O`, the AC50 result is “inactive”.

`CC(C)(C)C(=O)OCc1cn(-c2ccc(Cl)cc2)nn1`: the AC50 entry was “inactive”.

`O=C(Nc1cccc(F)c1)N1CC[C@@]2(CCCN(C(=O)c3cc(C(F)(F)F)cc(C(F)(F)F)c3)C2)C1`: the AC50 entry was “inactive”.

Turning to `Cc1ccc(S(=O)(=O)O/N=C2/CCCc3occc32)cc1`, the AC50 result was “inactive”.

For `Cc1ccccc1Cn1nc(C)c(NC(=O)c2sc3ccccc3c2Cl)c1C`, the AC50 result was “inactive”.

Regarding `N#CCCn1c(=O)c(-c2cc(F)cc(F)c2)nc2cnc(N3CCOCC3)nc21`, the AC50 result was “inactive”.

As for `COc1cc(CC(=O)OC2CCOC2=O)cc(OC)c1OC` (centres undefined), the AC50 entry is “inactive”.

As to `FC(F)(F)c1ccccc1-c1nc(NC2CCNCC2)c2ccccc2n1`, the AC50 entry is “inactive”.

For `O=S(=O)(Nc1ccc(Cc2ccncc2)cc1)c1ccc(Br)cc1`, the AC50 was 0.631 µM (active).

Take `CCOc1ccc(CC(=O)C2C(=O)CCCC2=O)cc1OCC`: the AC50 entry was “inactive”.

For `COC(=O)C/C=C\[C@@H](C)[C@@H](/C=N\O[C@@H](C)CN1CCCc2nc(C)c(C)cc21)NS(=O)(=O)c1ccc(C)cc1`, the half-maximal activity concentration (AC50) was 3.16 µM (active).

For the compound `COc1ccccc1N1CCN(CCN2C(=O)CC3(CCCC3)CC2=O)CC1`, the AC50 entry was “inactive”.

With `CCN1C(=O)/C(=C/C=C2/SCCN2C)SC1=S`, the AC50 result was “inactive”.

For the compound `O=C(CSc1ncccn1)Nc1ccc(S(=O)(=O)N2CCCCC2)cc1`, the AC50 entry was “inactive”.

In the case of `COc1cc(Cn2cnnn2)ccc1O`, the AC50 result is “inactive”.

Turning to `CC(=O)N1CCC[C@@]2(CCN(c3ccccc3)C2)C1`, the AC50 result was “inactive”.

For `CCNc1ncc2nc(-c3ccc(F)cc3)c(=O)n(-c3ccccc3)c2n1`, the AC50 was 0.1 µM (active).

For the compound `NC(=O)c1cc[n+](CC2=C(C(=O)O)N3C(=O)[C@@H](NC(=O)[C@H](c4ccccc4)S(=O)(=O)[O-])[C@@H]3SC2)cc1`, the AC50 entry is “inactive”.

These data come from PubChem BioAssay AID1851 (National Center for Advancing Translational Sciences (NCATS), 2009).
